Assay outcomes (PubChem BioAssay)
Compounds with a hit are over-represented: about 3.5% of the library has one in this group of screens.
mHTT-CaM PPI inh: disrupts binding of mutant huntingtin to calmodulin; P42858; AlphaScreen His-mHTT/GST-CaM binding, luminescence; inhibition, % at 15 µM; actives 3.6% (n = 190,000); AID 1671202;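 also: 0% = both proteins with DMSO and 100% = one protein alone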
Pf apPOL inh: Pf-apPOL DNA polymerase inhibition; Recombinant Pf-apPOL, molecular beacon fluorescence, 1.5 h; inhibition, % at 10 µM; actives 0.25% (n = 210,000)
Active calls of the source: *; nt = not tested or not shown. Rule as the data show it: active = inhibition above about 50%; inactive = the rest.

SMILES	mHTT-CaM PPI inh	Pf apPOL inh
O=C(c1cc2cc(Cl)ccc2[nH]1)N1CCC(c2noc(-c3ccccc3)n2)CC1	83*	8
COc1ccccc1C1Nc2ccccc2NC2=C1C(=O)CC(c1ccc(Cl)cc1)C2 (stereo unspecified)	5	-11
CC(=O)NC(c1cccc(Cl)c1)c1cc(Cl)c2cccnc2c1O (stereo unspecified)	100*	-3
CC(C)C(=O)Oc1coc(CSc2nnc(NC(=O)c3cccs3)s2)cc1=O	82*	74*
O=C(NCc1ccccc1C(F)(F)F)C1CCCN(c2cnc3nccnc3c2)C1 (stereo unspecified)	-2	2
CCCS(=O)(=O)N1CCC(c2nc3ccncc3n2C(C)C)C1 (stereo unspecified)	2	2
COc1ccccc1OCc1nc(C#N)c(NCc2ccc(F)cc2)o1	18	-7
Cc1ccc(N=C2C(=O)Nc3ccc(C)c(Br)c32)cc1	9	-3
CCn1c(N2CCC(C(=O)NCc3cccs3)CC2)cc(=O)n(C)c1=O	62*	-3
COc1ccc2cccc(NC(=O)c3c[nH]c4ccccc34)c2n1	58*	-1
CC(=O)C1=C(C)NC(SCC(=O)c2ccc([N+](=O)[O-])cc2)=C(C#N)C1c1cccc(C)c1 (stereo unspecified)	64*	1
O=C(Nc1ccc(O)c2c(=O)cc(-c3ccccc3Cl)oc12)c1ccc(Br)cc1	21	-4
Cc1cccc(NC(c2cccc(Cl)c2)c2ccc3cccnc3c2O)n1 (stereo unspecified)	98*	-2
CN(C)c1ccc(/C=C/CN2CCN(Cc3ccccc3)CC2)cc1	56*	1
CCS(=O)(=O)c1ncc(Cl)c(C(=O)Nc2ccc(Oc3ccccc3)cc2)n1	98*	-3
CCOCCCNC(=O)C(C)Sc1nc2nc(C)cc(C)n2n1 (stereo unspecified)	-10	2
CC(C)Cn1c(C2CCN(C(=O)c3ccc4cc[nH]c4c3)C2)nc2ccncc21 (stereo unspecified)	15	-3
COC(=O)[C@H](CC(C)C)N(CCc1cn(Cc2ccc(C)cc2)nn1)S(=O)(=O)c1ccc(F)cc1Br	72*	2
CC(=O)NC1=NN(C(C)=O)C(c2ccc(OCc3ccccc3)c(OCc3ccccc3)c2)S1 (stereo unspecified)	38	0
CCN(C)c1nc(-c2cccc(F)c2)c2c(N)n(-c3cc(F)ccc3F)nc2n1	54*	0
Cc1nnc(-c2cc(C)n(CC(=O)Nc3cccc(Cl)c3)c2C)o1	9	-1
O=[N+]([O-])c1ccc(NNc2ccccc2)c([N+](=O)[O-])c1	69*	nt
O=[N+]([O-])c1ccc(C2Nc3ccc(F)cc3C3C=CCC32)cc1 (stereo unspecified)	91*	-29
CC1=C(C(=O)Nc2ccccn2)C(c2ccccc2)C2=C(CCCC2=O)N1 (stereo unspecified)	-1	52*
CC(C)n1c2ccc(Br)cc2c2nc3ccccc3nc21	-5	82*
SMILES	mHTT-CaM PPI inh	Pf apPOL inh
COc1ccc(-c2[nH]nc3c2C2(C(=O)N(CC(=O)O)c4ccccc42)C(C#N)=C(N)O3)cc1 (stereo unspecified)	0	72*
CCOc1ccc(-c2[nH]ncc2Oc2ccccc2)c(O)c1	39	-4
CCN1CCN(C2CCN(C(=O)c3ccccc3)CC2)C1=O	-11	-5
COc1cc(OC)cc(-c2nnc(NC(=O)c3ccc(S(=O)(=O)N(C)C)cc3)o2)c1	6	-2
Cc1ccc(NS(=O)(=O)c2cc3n(c2)CCCNC3=O)c(C)c1	-4	5
Cc1cccc(NC(=O)CN2CCC3(CC2)N=C(c2ccc(F)cc2)C(=O)N3)c1	-8	-1
CC1=C(C(=O)Nc2ccc(F)cc2F)C(c2ccc(Cl)cc2)C2=C(CC(C)(C)CC2=O)N1 (stereo unspecified)	-29	-8
COc1cccc(N(C(C)=O)C2=C(NC3CCCCC3)C(=O)c3ccccc3C2=O)c1	62*	6
CCc1ccc(N2N=C(C)/C(=C\c3ccc(N(C)C)c([N+](=O)[O-])c3)C2=O)cc1	10	-3
CCn1c(/C(C#N)=C/c2cccc(O)c2)nc2ccccc21	23	-2
Cc1ccc(NC(=O)Cn2c(=O)sc3ccccc32)cc1	1	-3
CCOc1ccc2c(c1)/C(=C(/C(Cl)=C(Cl)Cl)[N+](=O)[O-])N2	2	-2
CC(C)c1ccc(S(=O)(=O)N=C2C=C(Br)C(=O)c3ccccc32)cc1	40	-3
COc1ccc(CC(C)=NNC(N)=O)cc1OC	nt	0
CN(C)C(C(=O)Nc1ccc2c(c1)OCO2)c1ccccc1 (stereo unspecified)	2	-6
CCN1CCN(Cc2c(O)ccc3c2OC(=Cc2c[nH]c4ccccc24)C3=O)CC1	54*	-6
COc1ccc(Cl)cc1NC(=O)C(=O)NCC(c1ccco1)N(C)C (stereo unspecified)	-10	-4
COc1ccc(C2CC(c3ccco3)=Nc3ccccc3S2)cc1 (stereo unspecified)	34	2
O=C1NC(=Nc2ccccc2)S/C1=C\c1ccc(-c2ccccc2[N+](=O)[O-])o1	44	-12
CCCn1cc(-c2ccncc2)cc1C(=O)N1CCOCC1	4	-4
CC(=O)C1=C(C)NC(SCC(=O)c2cc(Cl)ccc2Cl)=C(C#N)C1c1ccco1 (stereo unspecified)	2	-1
O=[N+]([O-])c1ccc(O)c(C2Oc3ccccc3C3CC(c4cccs4)=NN32)c1 (stereo unspecified)	62*	3
CC1(C)CC(=O)C2=C(C1)Nc1nc(-c3ccccc3)nn1C2c1ccccc1 (stereo unspecified)	43	-2
O=C(NCCc1ccco1)c1cccc(C2CCCN(C(=O)Nc3ccccc3)C2)c1 (stereo unspecified)	29	1
Cc1noc(C)c1S(=O)(=O)NCCC1CCCCN1S(=O)(=O)c1cccs1 (stereo unspecified)	-10	-6
SMILES	mHTT-CaM PPI inh	Pf apPOL inh
CCCn1ccc2oc(C)c(C(=O)N3CCN(c4cccc(C)c4)CC3)c2c1=O	67*	0
COc1ccccc1CNC(=O)CSc1nc2ccccc2[nH]1	10	-5
CCN1c2ccc(C)cc2C(=O)NC12CCN(C(=O)c1ccc(OC)c(OC)c1)CC2	10	-4
CC(=O)N1CCN(CC(=O)N2N=C(c3ccccc3)CC2c2ccc(F)cc2)CC1 (stereo unspecified)	30	-2
O=C(c1ccc(Cl)cc1)N1CCC(n2c(-c3ccco3)nc3cccnc32)C1 (stereo unspecified)	77*	-8
CCCC1=NN(C(=O)c2ccccc2Br)C(O)(C(F)(F)F)C1 (stereo unspecified)	-6	2
O=[N+]([O-])c1ccc(-c2csc(=Nc3ccccc3)n2CCO)cc1	32	1
Cc1oc2c3c(ccc2c(=O)c1-c1ccc(Cl)cc1)OCN(CCCO)C3	6	-8
Cc1ccc(C)c(C2=NN(C(=O)CN3CCOCC3)C(c3ccc(Cl)cc3)C2)c1 (stereo unspecified)	49	-4
OCCN=c1scc(-c2ccc(Br)cc2)n1-c1ccccc1	60*	-1
COCCN1C(=O)c2ccccc2C(C(=O)Nc2ccc(F)c(Cl)c2)C1c1ccc(F)cc1 (stereo unspecified)	-4	3
CC(=O)Nc1cccc(N2CC(C(=O)Nc3ccc(F)cc3C)CC2=O)c1 (stereo unspecified)	4	87*
COCCc1nc(C2CCCN(Cc3cccs3)C2)n[nH]1 (stereo unspecified)	-2	-2
COc1cc(/C=C2\SC(=N)NC2=O)ccc1Oc1ccc(C(F)(F)F)cc1[N+](=O)[O-]	50*	-4
COc1ccccc1/C=C1\SC(=O)N(Cc2ccc(F)cc2)C1=O	-3	-6
O=C(Nc1ccccc1)N1CCCC(OCc2cc(F)ccc2F)C1 (stereo unspecified)	1	-1
COc1c(C(=O)N2CCN(c3ccccc3)CC2)sc2ccc(F)cc12	60*	1
Cc1ccc(-n2[nH]c3c(cnc4ccc(C(=O)NCc5ccccc5F)cc43)c2=O)cc1	38	-2
O=C(CSc1ccc2nnc(-c3ccccn3)n2n1)NCc1ccc2c(c1)OCO2	24	5
